Fam108B inh – blocks mouse Fam108B hydrolase in RBBP9 counter-screen | recombinant Fam108B, FP-Rh probe fluorescence polarization | inhibition, % at 9.51 µM | 300,000 tested, 0.33% active | AID 1947;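 active means inhibition above the screen mean inhibition plus 3 SD, computed separately per campaign, cut at about 18% in these data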;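 further: inhibitors lower polarization as less probe binds the enzyme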
PAD4 FP inh – blocks human protein arginine deiminase 4. 330,000 tested, 0.41% active. recombinant PAD4, RCA probe fluorescence polarization. AID 485272. inhibition, % at 6.36 µM;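 active means percent inhibition above a cutoff equal to the mean of all tested compounds plus 3 SD, cut at about 15% in these data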
Target sequence (Q9UM07 whole entry, looked up): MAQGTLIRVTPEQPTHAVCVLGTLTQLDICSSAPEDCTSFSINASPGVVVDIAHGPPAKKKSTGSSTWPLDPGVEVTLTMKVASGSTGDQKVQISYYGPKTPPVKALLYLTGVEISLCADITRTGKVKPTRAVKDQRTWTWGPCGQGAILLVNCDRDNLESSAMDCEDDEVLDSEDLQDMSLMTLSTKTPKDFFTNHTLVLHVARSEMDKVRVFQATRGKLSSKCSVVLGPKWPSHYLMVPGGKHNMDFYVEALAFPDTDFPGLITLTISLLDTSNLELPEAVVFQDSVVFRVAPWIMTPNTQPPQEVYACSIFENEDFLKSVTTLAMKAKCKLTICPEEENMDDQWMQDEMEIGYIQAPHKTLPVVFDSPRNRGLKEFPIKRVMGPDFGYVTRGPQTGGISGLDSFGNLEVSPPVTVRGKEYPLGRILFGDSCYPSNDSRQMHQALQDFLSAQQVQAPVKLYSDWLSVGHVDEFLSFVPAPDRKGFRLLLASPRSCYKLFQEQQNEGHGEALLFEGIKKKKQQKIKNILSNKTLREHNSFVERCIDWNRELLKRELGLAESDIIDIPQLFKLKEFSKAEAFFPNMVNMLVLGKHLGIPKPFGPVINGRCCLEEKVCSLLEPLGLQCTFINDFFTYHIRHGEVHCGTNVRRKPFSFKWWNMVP
GSTO1 inh – blocks human GSTO1 in RBBP9 counter-screen. P78417. AID 1974. recombinant GSTO1, activity-based probe fluorescence polarization. inhibition, % at 5.96 µM. 300,000 tested, 1.1% active;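 active means inhibition above the campaign mean inhibition plus 3 SD, cut at about 35% in these data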
LYPLA1 inh – counter-screen for PME1 inhibitors: inhibitors of human LYPLA1; recombinant LYPLA1, FP-Rh probe fluorescence polarization; inhibition, % at 5.9 µM; 320,000 tested, 0.16% active; AID 2174;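 active means inhibition above the mean of all tested compounds plus 3 SD, set per campaign, cut at about 14% in these data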;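 further: inhibitors block serine hydrolase probe labeling of LYPLA1 so polarization falls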
PME-1 inh – blocks human protein phosphatase methylesterase 1. Q9Y570. recombinant PME-1, FP-Rh probe fluorescence polarization. inhibition, % at 5.9 µM. 320,000 tested, 0.53% active;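 active means inhibition above the campaign mean of all compounds plus 3 SD, cut at about 26% in these data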;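 further: competitive labeling of PME-1 active site by serine hydrolase directed probe; inhibitors block probe labeling so polarization falls and inhibition rises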
LYPLA2 inh – LYPLA2 (human) inhibition in PME1 counter-screen; 320,000 tested, 0.38% active; recombinant LYPLA2, FP-Rh probe fluorescence polarization; AID 2177; inhibition, % at 5.9 µM;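 active means inhibition above the screen-wide mean plus 3 SD, limit set per campaign, cut at about 26% in these data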
LYPLA2 confirm – LYPLA2 (human) inhibition, confirmation counter-screen | shares compounds with LYPLA2 inh | recombinant LYPLA2, FP-Rh probe fluorescence polarization | inhibition, % at 5.9 µM | 1,100 tested, 72% active | AID 2232;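 active means mean inhibition across replicates above the hit cutoff set in the primary screen, cut at about 26% in these data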;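 further: blocked labeling of the enzyme by serine hydrolase FP-Rh probe lowers polarization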
LYPLA2 gel ABPP – blocks human acyl-protein thioesterase 2 in gel ABPP | rhLYPLA2 in mouse brain proteome, gel ABPP FP-Rh | 150 tested, 30% active | AID 652029 | shares compounds with LYPLA2 inh | inhibition, % at 20 µM;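 active means inhibition of LYPLA2 enzyme probe labeling above about 50%, limit read from the data; inactive means inhibition below that limit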;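 further: loss of FP-Rh probe labeling of the LYPLA2 gel band measured as band density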
Large screens that a line does not name were inactive (follow-up assays come after a bar, where shown). A selection: hits, their analogues and other compounds. The true share with any hit is near 1.8%.

Cc1ccc(OCC(=O)NNC(=O)C2CCN(c3nc(C)cc(C)n3)CC2)cc1	none
COCCN1C(=O)c2ccccc2C(C(=O)N2CCN(c3ccccc3)CC2)C1c1ccc(F)cc1 (stereo not drawn)	none
O=C1C2CCCCN2C(=O)N1CCCCN1CCN(c2ccc([N+](=O)[O-])cc2)CC1 (stereo not drawn)	LYPLA2 inh 30.9 | LYPLA2 confirm inactive
O=C(CSc1nnc2c(n1)[nH]c1ccc(F)cc12)NCc1ccc(F)cc1	none
O=C(NCCCC1CCCC1)C1CCC(=O)N(Cc2ccc(Cl)cc2)C1 (stereo not drawn)	LYPLA2 inh 28 | LYPLA2 confirm 34
Cc1c(Cl)cnc(NC(=O)COC(=O)c2ccncc2)c1Cl	none (no result: Fam108B inh, GSTO1 inh)
COc1ccc(S(=O)(=O)NCc2ccc(C(=O)N3CCN(Cc4ccccc4)CC3)cc2)cc1	LYPLA2 inh 68 | LYPLA2 confirm 59 | LYPLA2 gel ABPP inactive
O=C1c2c(O)cc(O)cc2O[C@H](c2ccc(O)c(O)c2)[C@@H]1O	LYPLA2 inh 29 | LYPLA2 confirm 39
COc1ccc(N2CCN(C(=O)CN(C)S(=O)(=O)c3ccc4c(c3)c(=O)n(C)c(=O)n4C)CC2)cc1	LYPLA2 inh 61 | LYPLA2 confirm 51 | LYPLA2 gel ABPP inactive
Cc1cnc(CN(C)C(=O)c2ccc3oc(Cc4ccc(Cl)cc4)nc3c2)[nH]1	none
COc1ccccc1C(=O)NC(=S)Nc1ccc(N2CCN(C(=O)c3ccco3)CC2)cc1	LYPLA2 inh 27.1 | LYPLA2 confirm inactive
Cc1ccc(NC(=O)COC(=O)c2cc(=O)c3ccccc3o2)cc1F	none (no result: Fam108B inh, GSTO1 inh)
O=C(COc1cc2oc(=O)cc(-c3ccccc3)c2cc1Cl)NCC1CCC(C(=O)O)CC1 (stereo not drawn)	LYPLA2 inh 42.4 | LYPLA2 confirm 36.9
COC(C[C@H]1O[C@@H]1[C@H](O)COCc1ccccc1)OC	none (no result: Fam108B inh, GSTO1 inh)
CCOc1c(OC(C)=O)ccc(/C=C2\N=C(SCC)SC2=O)c1[N+](=O)[O-]	none
COc1ccc2[nH]cc(C(=O)CN3CC(C)CC(C)C3)c2c1 (stereo not drawn)	none
CCOC(=O)N1CCC(NC(=O)c2cc3cc4cc(OC)ccc4nc3o2)CC1	LYPLA2 inh 35 | LYPLA2 confirm 31
Cc1cc(C)n(-c2ccc(C(=O)OCC(=O)N3CCN(c4ccccc4)CC3)cc2)n1	none (no result: Fam108B inh, GSTO1 inh, LYPLA1 inh, PME-1 inh, LYPLA2 inh)
C[C@H](CO)N1C[C@H](C)[C@@H](CN(C)S(=O)(=O)c2cccs2)Oc2c(NC(=O)CCC(F)(F)F)cccc2C1=O	none (no result: Fam108B inh, GSTO1 inh, LYPLA1 inh, PME-1 inh, LYPLA2 inh)
O=C(O)c1cccc(N2C(=O)c3ccc(Oc4ccc(Cl)cc4)cc3C2=O)c1	LYPLA2 inh 53 | LYPLA2 confirm 68 | LYPLA2 gel ABPP 55
COc1ccc(N2CCN(CCN3C(=O)c4ccccc4C3=O)CC2)cc1	none
COC(=O)[C@H](CO)NS(=O)(=O)c1ccc(C)cc1	none (no result: Fam108B inh, GSTO1 inh, LYPLA1 inh, PME-1 inh, LYPLA2 inh)
COc1ccc(C(=O)OCC(=O)c2c(N)n(C)c(=O)n(C)c2=O)cc1OC	none
CCCCc1c(C)c2ccc(OCC(C)=O)cc2oc1=O	none
COc1ccc(OCCOc2ccc(S(=O)(=O)N3CCCC3)cc2[N+](=O)[O-])cc1	LYPLA2 inh 30 (no result: Fam108B inh, GSTO1 inh) | LYPLA2 confirm 30
Oc1ccccc1N1CCN(CC(O)COC2CCCc3ccccc32)CC1 (stereo not drawn)	none
O=C(CSC1=NCCS1)NC(NC(=O)CSC1=NCCS1)c1ccccc1	none
Cn1c(=O)c2c(ncn2CC(=O)NC[C@H]2O[C@@H](n3cnc4c(N)ncnc43)[C@H](O)[C@@H]2O)n(C)c1=O	none (no result: Fam108B inh, GSTO1 inh, LYPLA1 inh, PME-1 inh, LYPLA2 inh)
O=C(Nc1ccc(N2CCN(C(=O)c3ccco3)CC2)cc1)c1cc(Br)ccc1Cl	LYPLA2 inh 44.0 (no result: Fam108B inh, GSTO1 inh) | LYPLA2 confirm 48.9
C[C@H](CO)N1C[C@H](C)[C@@H](CN(C)S(=O)(=O)c2cn(C)cn2)Oc2ccc(NC(=O)NC3CCCCC3)cc2C1=O	none (no result: Fam108B inh, GSTO1 inh, LYPLA1 inh, PME-1 inh, LYPLA2 inh)
Cc1onc(C(=O)NCc2cccs2)c1[N+](=O)[O-]	none
COC(=O)CSc1nc2cc(C)ccc2cc1C#N	none
CCCCn1c(=O)[nH]c2nc3cc(N)ccc3nc2c1=O	none
O=C(CSc1ccc(Cl)cc1)N1CCN(c2ccc([N+](=O)[O-])cc2Cl)CC1	LYPLA2 inh 31 | LYPLA2 confirm inactive
CC1(C)C[C@H](O)[C@@]23C[C@@H](OC2=O)[C@]2(C)C(=CCC4[C@@]5(C)CC[C@H](O)C(C)(C)C5CC[C@]42C)[C@@H]3C1 (stereo partly drawn)	none
Cc1ccc(NC(=O)CC(=O)Nc2ccc(C)c(C)c2)cc1C	none
CC(OC(=O)C1=COCCO1)C(=O)Nc1ccccc1C#N (stereo not drawn)	none
CCOC(=O)c1ccccc1-n1c(C)cc(C2N=C(N)Nc3nc4ccccc4n32)c1C (stereo not drawn)	LYPLA2 inh 71 | LYPLA2 confirm 77
Cc1c(NC(=S)NC(=O)C2CCCCC2)c(=O)n(-c2ccccc2)n1C	none
Cc1ccc(NC(=O)CCC(=O)OCC(=O)c2ccc(Oc3ccc([N+](=O)[O-])cc3)cc2)cc1C	LYPLA2 inh 36 | LYPLA2 confirm inactive
COc1cccc(N2CCN(C(=O)c3ccc(-c4ccccc4)cc3)CC2)c1	LYPLA2 inh 30 | LYPLA2 confirm 26
O=C(Nc1ccc(N2CCN(C(=O)c3cccs3)CC2)cc1)c1ccccc1Cl	LYPLA2 inh 41 | LYPLA2 confirm 41
O=C(CN1C(=O)CSc2ncccc21)Nc1cccc(Cl)c1	LYPLA2 inh 62 | LYPLA2 confirm 67 | LYPLA2 gel ABPP inactive
O=C(Nc1cccs1)Nc1c(F)c(F)c(F)c(F)c1F	LYPLA2 inh 29 | LYPLA2 confirm 30
Cc1cc(Oc2cc(N)cc([N+](=O)[O-])c2)ccc1Cl	LYPLA2 inh 42 | LYPLA2 confirm 39
CC(=O)c1ccc(CCCCCCCCCC(=O)O)s1	LYPLA2 inh 58.9 | LYPLA2 confirm 56.6 | LYPLA2 gel ABPP inactive
O=C(Nc1ccccc1O)c1ccc2c(c1)C(=O)N(N1C(=O)c3ccccc3C1=O)C2=O	none
COc1ccc(-n2c(C)cc(C(=O)Cn3c(NCCO)nc4ccccc43)c2C)cc1	LYPLA2 inh 56.1 | LYPLA2 confirm 62.3 | LYPLA2 gel ABPP inactive
CCCCN1CC(=O)N2Cc3[nH]c4ccccc4c3C[C@H]2C1=O	LYPLA2 inh 38.9 | LYPLA2 confirm 27.2
CCOC(=O)N1CCN(CC(=O)Nc2sccc2C#N)CC1	LYPLA2 inh 45.3 | LYPLA2 confirm 38.7
O=[N+]([O-])c1c(Nc2cccc(O)c2)cc(Cl)c2nonc12	LYPLA2 inh 47 | LYPLA2 confirm 51

Assay outcomes from PubChem BioAssay.
